According to ChEMBL document CHEMBL5724796, “Tm Shift (DSF) assay results for EUbOPEN Chemogenomics Library” (2024):
Residues, ends and D or L forms follow the SMILES beside them.

What was measured:
Conditions in all cases: Compound concentration 20.0 uM
[1] = biological target: Tyrosine-protein kinase ABL1 (Homo sapiens) (UniProt P00519)
[2] = biological target: Bromodomain-containing protein 4 (Homo sapiens) (UniProt O60885)
[3] = biological target: Cyclin-dependent kinase 2 (Homo sapiens) (UniProt P24941)
[4] = biological target: Casein kinase I isoform delta (Homo sapiens) (UniProt P48730)
Chain of Casein kinase I isoform delta (Homo sapiens) (P48730 whole entry, looked up, canonical isoform): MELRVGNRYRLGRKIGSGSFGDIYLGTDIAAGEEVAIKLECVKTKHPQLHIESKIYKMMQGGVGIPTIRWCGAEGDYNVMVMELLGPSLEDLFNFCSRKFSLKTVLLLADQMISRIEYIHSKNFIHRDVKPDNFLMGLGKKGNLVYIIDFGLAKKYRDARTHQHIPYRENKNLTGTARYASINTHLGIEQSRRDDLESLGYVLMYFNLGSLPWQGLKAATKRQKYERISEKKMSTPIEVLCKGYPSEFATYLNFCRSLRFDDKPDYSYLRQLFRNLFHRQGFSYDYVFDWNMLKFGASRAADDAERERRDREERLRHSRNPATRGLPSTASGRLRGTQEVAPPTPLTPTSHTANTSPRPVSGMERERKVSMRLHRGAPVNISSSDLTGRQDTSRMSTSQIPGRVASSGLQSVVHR

[5] = biological target: Glycogen synthase kinase-3 beta (Homo sapiens) (UniProt P49841)
Chain of Glycogen synthase kinase-3 beta (Homo sapiens) (P49841 whole entry, looked up): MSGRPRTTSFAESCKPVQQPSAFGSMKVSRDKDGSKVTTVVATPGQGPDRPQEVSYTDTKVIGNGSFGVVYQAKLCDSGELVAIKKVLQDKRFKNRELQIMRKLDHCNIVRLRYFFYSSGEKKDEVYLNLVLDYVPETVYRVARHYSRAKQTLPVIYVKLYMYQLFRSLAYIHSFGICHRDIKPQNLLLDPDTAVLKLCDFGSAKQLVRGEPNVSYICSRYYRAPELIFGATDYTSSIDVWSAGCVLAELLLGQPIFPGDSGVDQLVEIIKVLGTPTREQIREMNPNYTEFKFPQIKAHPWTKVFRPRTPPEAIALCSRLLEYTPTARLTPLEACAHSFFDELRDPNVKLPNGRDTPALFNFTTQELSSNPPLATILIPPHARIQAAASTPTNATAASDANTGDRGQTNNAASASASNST

[6] = biological target: Mitogen-activated protein kinase 1 (Homo sapiens) (UniProt P28482)
Chain of Mitogen-activated protein kinase 1 (Homo sapiens) (P28482 whole entry): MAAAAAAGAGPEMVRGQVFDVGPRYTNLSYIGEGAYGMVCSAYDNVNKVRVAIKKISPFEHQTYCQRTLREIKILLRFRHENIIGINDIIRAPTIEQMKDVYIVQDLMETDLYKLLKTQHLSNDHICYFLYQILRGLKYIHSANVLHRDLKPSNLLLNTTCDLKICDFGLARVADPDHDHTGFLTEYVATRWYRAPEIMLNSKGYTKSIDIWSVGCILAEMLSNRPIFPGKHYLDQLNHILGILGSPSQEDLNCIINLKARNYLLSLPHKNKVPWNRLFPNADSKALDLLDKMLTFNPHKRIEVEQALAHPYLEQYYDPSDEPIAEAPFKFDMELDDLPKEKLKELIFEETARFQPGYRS

[7] = biological target: T1, Aurora kinase A (Homo sapiens) (UniProt O14965)
T1 sequence (whole entry): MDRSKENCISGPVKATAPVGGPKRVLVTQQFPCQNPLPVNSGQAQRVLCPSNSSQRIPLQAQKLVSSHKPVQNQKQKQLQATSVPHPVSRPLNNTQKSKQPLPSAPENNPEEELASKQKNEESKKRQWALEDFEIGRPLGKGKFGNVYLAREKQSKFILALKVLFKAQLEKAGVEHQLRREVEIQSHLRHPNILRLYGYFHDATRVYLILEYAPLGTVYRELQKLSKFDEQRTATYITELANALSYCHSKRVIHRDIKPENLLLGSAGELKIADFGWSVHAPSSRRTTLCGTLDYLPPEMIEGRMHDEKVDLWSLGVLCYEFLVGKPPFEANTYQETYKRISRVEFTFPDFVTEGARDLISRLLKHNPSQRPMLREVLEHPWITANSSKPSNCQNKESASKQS

[8] = biological target: T2, Transcription intermediary factor 1-alpha (Homo sapiens) (UniProt O15164)
T2 sequence (whole entry): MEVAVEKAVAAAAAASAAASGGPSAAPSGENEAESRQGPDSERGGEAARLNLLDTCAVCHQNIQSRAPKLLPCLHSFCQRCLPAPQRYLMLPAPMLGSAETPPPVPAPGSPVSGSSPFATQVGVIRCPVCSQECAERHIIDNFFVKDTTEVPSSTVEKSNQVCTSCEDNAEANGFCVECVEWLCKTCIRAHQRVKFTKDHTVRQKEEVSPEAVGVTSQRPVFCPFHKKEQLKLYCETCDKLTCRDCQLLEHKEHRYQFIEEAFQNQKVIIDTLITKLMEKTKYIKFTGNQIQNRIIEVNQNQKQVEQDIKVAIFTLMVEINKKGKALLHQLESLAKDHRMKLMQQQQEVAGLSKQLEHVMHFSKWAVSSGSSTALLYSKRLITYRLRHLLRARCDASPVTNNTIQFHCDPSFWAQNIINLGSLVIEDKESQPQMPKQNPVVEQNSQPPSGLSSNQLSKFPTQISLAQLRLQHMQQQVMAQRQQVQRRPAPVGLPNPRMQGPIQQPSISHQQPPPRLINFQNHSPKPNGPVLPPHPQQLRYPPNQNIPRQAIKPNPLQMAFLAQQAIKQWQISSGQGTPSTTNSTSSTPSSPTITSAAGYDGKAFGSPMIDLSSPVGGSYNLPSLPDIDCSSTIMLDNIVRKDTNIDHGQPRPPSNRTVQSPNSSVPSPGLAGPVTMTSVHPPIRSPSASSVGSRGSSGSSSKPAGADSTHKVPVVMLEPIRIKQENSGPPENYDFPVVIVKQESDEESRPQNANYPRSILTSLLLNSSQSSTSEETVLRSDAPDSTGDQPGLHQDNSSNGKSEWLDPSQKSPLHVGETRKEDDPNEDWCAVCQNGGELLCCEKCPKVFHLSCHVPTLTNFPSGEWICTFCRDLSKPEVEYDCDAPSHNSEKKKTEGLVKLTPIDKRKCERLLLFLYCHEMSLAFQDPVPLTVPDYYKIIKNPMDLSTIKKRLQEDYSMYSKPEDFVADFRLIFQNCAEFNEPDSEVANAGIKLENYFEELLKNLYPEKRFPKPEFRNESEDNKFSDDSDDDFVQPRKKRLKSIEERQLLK

Chain of Tyrosine-protein kinase ABL1 (Homo sapiens) (P00519 whole entry): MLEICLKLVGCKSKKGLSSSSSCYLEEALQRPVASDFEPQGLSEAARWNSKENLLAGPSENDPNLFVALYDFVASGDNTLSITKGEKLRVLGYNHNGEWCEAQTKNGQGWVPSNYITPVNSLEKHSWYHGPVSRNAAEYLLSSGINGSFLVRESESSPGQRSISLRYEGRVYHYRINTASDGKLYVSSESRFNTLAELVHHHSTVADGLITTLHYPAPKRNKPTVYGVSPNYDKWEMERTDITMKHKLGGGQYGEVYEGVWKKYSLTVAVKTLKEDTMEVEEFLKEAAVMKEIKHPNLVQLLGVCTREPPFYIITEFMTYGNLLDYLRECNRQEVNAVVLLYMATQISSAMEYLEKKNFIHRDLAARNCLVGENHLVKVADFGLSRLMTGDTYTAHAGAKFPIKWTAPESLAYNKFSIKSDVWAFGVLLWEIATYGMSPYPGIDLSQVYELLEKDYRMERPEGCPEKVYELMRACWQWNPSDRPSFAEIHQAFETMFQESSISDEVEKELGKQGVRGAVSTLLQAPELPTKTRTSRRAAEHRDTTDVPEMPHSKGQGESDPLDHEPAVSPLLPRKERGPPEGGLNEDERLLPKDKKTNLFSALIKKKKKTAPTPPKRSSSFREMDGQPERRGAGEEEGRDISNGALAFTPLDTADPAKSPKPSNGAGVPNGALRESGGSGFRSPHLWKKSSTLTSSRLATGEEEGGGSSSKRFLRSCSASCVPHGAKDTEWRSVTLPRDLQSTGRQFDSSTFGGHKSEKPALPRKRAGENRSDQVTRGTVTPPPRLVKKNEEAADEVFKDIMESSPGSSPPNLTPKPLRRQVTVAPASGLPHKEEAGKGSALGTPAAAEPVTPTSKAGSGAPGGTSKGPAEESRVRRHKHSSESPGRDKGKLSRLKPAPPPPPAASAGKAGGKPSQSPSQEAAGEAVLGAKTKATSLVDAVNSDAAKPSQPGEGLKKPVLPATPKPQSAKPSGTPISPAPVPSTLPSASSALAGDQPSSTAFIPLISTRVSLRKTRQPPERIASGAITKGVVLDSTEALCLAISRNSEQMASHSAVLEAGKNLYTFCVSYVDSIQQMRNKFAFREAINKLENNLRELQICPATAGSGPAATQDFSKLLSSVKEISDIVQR

Compound | ΔTm [1] [°C] | ΔTm [2] [°C] | ΔTm [3] [°C] | ΔTm [4] [°C] | ΔTm [5] [°C] | ΔTm [6] [°C] | ΔTm [7] [°C] | ΔTm [8] [°C] | ΔTm ([1]; Protein concentration 2.0 uM) [°C]
CCNC(=O)c1cc2c(-c3cc(C(C)(C)O)ccc3Oc3c(C)cc(F)cc3C)cn(C)c(=O)c2[nH]1 | 0.23 | 11.1 | 0.42 | -0.31 | -0.33 | 1.43 | -2.76 | 0.91 | –
CC(C)(F)C[C@H](N[C@@H](c1ccc(-c2ccc(S(C)(=O)=O)cc2)cc1)C(F)(F)F)C(=O)NC1(C#N)CC1 | 0.21 | -2.13 | -0.11 | -0.06 | 0 | -1.51 | -0.27 | -1.8 | –
Cc1nn2c(nc(O)c3cccnc32)c1C#N | 0.68 | -3.07 | 0.02 | -0.11 | -0.51 | 0.18 | -2.1 | 1.17 | –
FC(F)(F)Cn1cc(-c2ccncc2)c(-c2ccc(OCc3ccc4ccccc4n3)cc2)n1 | 1.54 | -3.29 | 0.14 | 1.23 | -1.19 | 0.65 | 0.56 | -0.98 | –
CC/C(=C(/c1ccc(/C=C/C(=O)O)cc1)c1ccc2[nH]ncc2c1)c1ccc(F)cc1Cl | -5.16 | -0.16 | -3.66 | -4.37 | 3.37 | 0 | 1.69 | 0 | –
CSCC[C@H](NC(=O)[C@H](CC(=O)O)NC(C)=O)C(=O)N[C@@H](CCC(N)=O)C(=O)N[C@H](C=O)CC(=O)O (Ac-DMQD-aldehyde) | 0.11 | -1.14 | -0.29 | 0.02 | -0.48 | -0.4 | -1.16 | -0.9 | –
Cc1ncc(Cl)cc1NCc1ccc(C(=O)N[C@@H](CC2CCCC2)C(=O)NC2CC2)s1 | – | – | – | – | – | – | – | – | 2
O=C(NCCCc1ccccc1)c1cccc(-c2cc(O)c3ncccc3c2)c1 | 0.62 | -0.53 | 0.91 | 0.06 | 0.84 | 0.32 | -0.61 | 0.72 | –
CN1CCN(c2nc(-c3ccc(C(=O)NC4(C(=O)NCC#N)CCCCC4)cc3)cs2)CC1 | 0.26 | -0.96 | 0.12 | -0.06 | -0.33 | -1.88 | -0.41 | -0.66 | –
CCNC(=O)c1noc(-c2cc(C(C)C)c(O)cc2O)c1-c1ccc(CN2CCOCC2)cc1 | 0.97 | -0.86 | 0.79 | 0.41 | 0.48 | -0.06 | 0.68 | 0.38 | –
O=[N+]([O-])c1ccc(CSc2ncnc3c2ncn3[C@@H]2O[C@H](CO)[C@@H](O)[C@H]2O)cc1 | -0.08 | -1.24 | -0.1 | -0.39 | -0.67 | 0.1 | -1.6 | -0.18 | –
COc1ccc(-c2ccc(-c3cn(C(=O)N4CCCCC4c4ccccc4)nn3)cc2)cc1 (configuration not stated) | 0.38 | -2.64 | 0.04 | -0.53 | -1.61 | -0.45 | -1.09 | -0.5 | –
CC(C)(OCc1cc(-c2cccc(OC3CC3)c2)n(-c2ccccc2Cl)n1)C(=O)O | 0.39 | -3.91 | -0.19 | 0.08 | 0.42 | 0.09 | -2.34 | -0.77 | –
NC(=O)C1CCCc2c1[nH]c1ccc(Cl)cc21 (configuration not stated) | 0.6 | -2.56 | 0.2 | -0.38 | 0.62 | 0.17 | -0.98 | -0.37 | –
CCOC(=O)NCCCC(=O)NCCc1ccccc1 | 0.36 | -0.9 | -0.09 | 0.24 | 0.15 | 0.16 | -1.13 | -0.68 | –
COc1nc(Nc2cc(S(C)(=O)=O)ccc2N[C@@H](c2cccc3c2OC(F)(F)O3)c2ncccc2Cl)nc(N2CCNCC2)n1 | -0.96 | -4.95 | -3.51 | -0.34 | 0 | 0 | -5.82 | 0.37 | –
COc1ccc(C(=O)N[C@H](C(=O)N2CCC[C@H]2C(=O)N[C@H](C(=O)C(F)(F)F)C(C)C)C(C)C)cc1 | 0.01 | 0.28 | 0.69 | -0.09 | -0.75 | 0.2 | -1.47 | 1.59 | –
N=C(N)NC(=O)c1cnn(-c2cccc3ncccc23)c1C1CC1 | 0.57 | -3 | -0.15 | -0.36 | -0.31 | 0.09 | -2.42 | -0.58 | –
C[C@H](NC(=O)CCc1nc2ccccc2c(=O)[nH]1)c1ccccc1 | 0.18 | 0.84 | 0.79 | 0.42 | -0.21 | 0.83 | -1.25 | 0.31 | –
O=C(Oc1cccc(F)c1OC(=O)c1cccc(O)c1)c1cccc(O)c1 | 0.98 | -0.67 | 0.91 | 0.57 | -0.64 | 0.41 | -0.91 | 1.67 | –
O=C(Nc1ccc2[nH]nc(-c3ccncc3)c2c1)[C@@H]1CCN(CC(=O)N2CCN(c3ccc(-c4ncccn4)cc3)CC2)C1 | 1.95 | -1.51 | 0.12 | 1.66 | 1.44 | 13.1 | 3.82 | -0.46 | –
CCCC(NC(=O)C(CC(C)C)NC(=O)OCc1ccccc1)C(=O)C(=O)NCc1ccccn1 (racemic) | 0.33 | -1.67 | -0.66 | 0.03 | -0.68 | -0.49 | -1.04 | -0.95 | –
CC(=O)N[C@H](C(=O)N[C@@H](CC(=O)O)C(=O)N[C@H](C(=O)N[C@@H](C)C(=O)N[C@H](C=O)CC(=O)O)C(C)C)C(C)C (Ac-VDVAD-aldehyde) | 0.62 | -2.7 | -0.17 | -0.1 | 0.07 | 0 | -1.39 | -0.67 | –
